# Measurements as given in ChEMBL document CHEMBL1961873, “Compounds: GSK PKIS; Assays: Nanosyn kinase panel” (2012).
# Tests used:
# [1] = target: Glycogen synthase kinase-3 beta (Homo sapiens) (UniProt P49841); conditions: at 1 µM;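 further: reported values are mean percent inhibition of GSK3B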
# [2] = target: Homeodomain-interacting protein kinase 1 (Homo sapiens) (UniProt Q86Z02); conditions: at 0.1 µM
# [3] = target: Homeodomain-interacting protein kinase 1 (Homo sapiens) (UniProt Q86Z02); conditions: at 1 µM
# [4] = target: T1, Homeodomain-interacting protein kinase 4 (Homo sapiens) (UniProt Q8NE63); conditions: at 0.1 µM
# T1 sequence (whole entry): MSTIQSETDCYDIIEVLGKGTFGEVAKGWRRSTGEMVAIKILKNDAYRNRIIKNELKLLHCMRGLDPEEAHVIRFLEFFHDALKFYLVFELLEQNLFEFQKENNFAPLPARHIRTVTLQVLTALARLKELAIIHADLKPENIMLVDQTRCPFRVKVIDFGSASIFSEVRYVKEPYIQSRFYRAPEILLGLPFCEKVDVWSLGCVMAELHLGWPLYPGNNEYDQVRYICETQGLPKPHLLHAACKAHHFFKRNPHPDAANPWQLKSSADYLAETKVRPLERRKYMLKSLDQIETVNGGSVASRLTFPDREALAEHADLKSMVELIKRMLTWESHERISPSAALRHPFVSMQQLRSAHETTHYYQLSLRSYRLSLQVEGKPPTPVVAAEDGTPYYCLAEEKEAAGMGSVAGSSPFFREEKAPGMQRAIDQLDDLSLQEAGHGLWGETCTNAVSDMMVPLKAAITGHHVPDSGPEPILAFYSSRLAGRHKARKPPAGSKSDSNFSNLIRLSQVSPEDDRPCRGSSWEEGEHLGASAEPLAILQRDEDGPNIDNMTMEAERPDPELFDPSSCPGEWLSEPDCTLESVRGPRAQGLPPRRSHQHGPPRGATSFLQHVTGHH
# [5] = target: T1, Homeodomain-interacting protein kinase 4 (Homo sapiens); conditions: at 1 µM
# [6] = target: Mitogen-activated protein kinase 9 (Homo sapiens) (UniProt P45984); conditions: at 0.1 µM
# [7] = target: Mitogen-activated protein kinase 9 (Homo sapiens) (UniProt P45984); conditions: at 1 µM
# [8] = target: Mitogen-activated protein kinase 1 (Homo sapiens) (UniProt P28482); conditions: at 0.1 µM
# [9] = target: Mitogen-activated protein kinase 1 (Homo sapiens) (UniProt P28482); conditions: at 1 µM
# [10] = target: Mitogen-activated protein kinase 3 (Homo sapiens) (UniProt P27361); conditions: at 0.1 µM
# [11] = target: Mitogen-activated protein kinase 3 (Homo sapiens) (UniProt P27361); conditions: at 1 µM
# [12] = target: SRSF protein kinase 3 (Homo sapiens) (UniProt Q9UPE1); conditions: at 0.1 µM
# [13] = target: SRSF protein kinase 3 (Homo sapiens) (UniProt Q9UPE1); conditions: at 1 µM
# [14] = target: Mitogen-activated protein kinase 14 (Homo sapiens) (UniProt Q16539); conditions: at 0.1 µM
# [15] = target: Mitogen-activated protein kinase 14 (Homo sapiens) (UniProt Q16539); conditions: at 1 µM
# [16] = target: Mitogen-activated protein kinase 11 (Homo sapiens) (UniProt Q15759); conditions: at 0.1 µM
# [17] = target: Mitogen-activated protein kinase 11 (Homo sapiens) (UniProt Q15759); conditions: at 1 µM
# [18] = target: T2, Mitogen-activated protein kinase 13 (Homo sapiens) (UniProt O15264); conditions: at 0.1 µM
# T2 sequence (whole entry): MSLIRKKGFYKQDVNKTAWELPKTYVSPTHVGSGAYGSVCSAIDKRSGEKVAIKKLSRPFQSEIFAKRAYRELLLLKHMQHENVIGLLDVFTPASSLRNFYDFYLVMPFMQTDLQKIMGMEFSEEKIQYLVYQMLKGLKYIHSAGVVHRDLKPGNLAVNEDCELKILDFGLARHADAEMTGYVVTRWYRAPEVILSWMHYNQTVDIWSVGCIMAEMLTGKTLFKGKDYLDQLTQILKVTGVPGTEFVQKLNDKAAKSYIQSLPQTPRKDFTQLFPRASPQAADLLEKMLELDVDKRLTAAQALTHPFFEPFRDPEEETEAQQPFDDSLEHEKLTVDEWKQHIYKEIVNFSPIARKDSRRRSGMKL
# [19] = target: T2, Mitogen-activated protein kinase 13 (Homo sapiens); conditions: at 1 µM
# [20] = target: T3, Mitogen-activated protein kinase 12 (Homo sapiens) (UniProt P53778); conditions: at 0.1 µM
# T3 sequence (whole entry): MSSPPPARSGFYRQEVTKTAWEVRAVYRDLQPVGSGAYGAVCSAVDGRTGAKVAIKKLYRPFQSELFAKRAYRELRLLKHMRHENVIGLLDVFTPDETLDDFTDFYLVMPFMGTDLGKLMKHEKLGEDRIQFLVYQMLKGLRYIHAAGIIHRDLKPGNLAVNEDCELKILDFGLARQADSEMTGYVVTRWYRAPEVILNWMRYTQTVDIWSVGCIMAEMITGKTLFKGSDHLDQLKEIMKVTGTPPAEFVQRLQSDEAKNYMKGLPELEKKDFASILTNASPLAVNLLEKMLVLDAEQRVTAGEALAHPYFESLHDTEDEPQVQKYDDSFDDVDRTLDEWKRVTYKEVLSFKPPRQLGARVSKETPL
# Mitogen-activated protein kinase 9 (Homo sapiens), sequence (P45984 whole entry, looked up): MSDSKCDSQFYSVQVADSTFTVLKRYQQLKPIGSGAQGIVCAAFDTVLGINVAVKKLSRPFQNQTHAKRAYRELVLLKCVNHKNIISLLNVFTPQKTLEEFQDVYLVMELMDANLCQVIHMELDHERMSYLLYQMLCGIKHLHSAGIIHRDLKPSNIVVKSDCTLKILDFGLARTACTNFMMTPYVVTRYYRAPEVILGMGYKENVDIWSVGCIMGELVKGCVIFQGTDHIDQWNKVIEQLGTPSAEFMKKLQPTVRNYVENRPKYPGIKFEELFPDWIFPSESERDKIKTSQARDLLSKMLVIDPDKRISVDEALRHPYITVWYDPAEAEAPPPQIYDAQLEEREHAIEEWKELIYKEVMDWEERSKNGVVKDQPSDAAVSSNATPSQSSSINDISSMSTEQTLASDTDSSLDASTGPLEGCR
# Mitogen-activated protein kinase 1 (Homo sapiens), sequence (P28482 whole entry): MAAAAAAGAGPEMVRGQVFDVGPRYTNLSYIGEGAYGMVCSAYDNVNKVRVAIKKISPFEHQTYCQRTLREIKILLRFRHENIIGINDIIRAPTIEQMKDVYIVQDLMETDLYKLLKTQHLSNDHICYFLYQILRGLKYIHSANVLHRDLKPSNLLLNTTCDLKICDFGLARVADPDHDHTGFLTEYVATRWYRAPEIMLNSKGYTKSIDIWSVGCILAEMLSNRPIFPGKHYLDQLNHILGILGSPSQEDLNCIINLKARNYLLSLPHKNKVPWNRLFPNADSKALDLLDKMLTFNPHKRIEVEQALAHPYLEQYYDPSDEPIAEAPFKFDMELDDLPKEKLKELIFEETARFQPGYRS
# Mitogen-activated protein kinase 14 (Homo sapiens), sequence (Q16539 whole entry): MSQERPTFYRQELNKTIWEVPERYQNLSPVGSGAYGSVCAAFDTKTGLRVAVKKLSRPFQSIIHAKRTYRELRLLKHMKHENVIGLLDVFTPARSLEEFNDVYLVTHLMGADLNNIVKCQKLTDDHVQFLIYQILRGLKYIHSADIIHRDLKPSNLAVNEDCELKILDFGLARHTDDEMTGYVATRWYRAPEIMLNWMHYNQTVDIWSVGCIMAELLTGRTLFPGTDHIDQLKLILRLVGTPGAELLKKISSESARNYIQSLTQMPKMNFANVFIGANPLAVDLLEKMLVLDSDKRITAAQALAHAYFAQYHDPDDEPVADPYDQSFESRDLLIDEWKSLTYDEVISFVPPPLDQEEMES
# Mitogen-activated protein kinase 3 (Homo sapiens), sequence (P27361 whole entry): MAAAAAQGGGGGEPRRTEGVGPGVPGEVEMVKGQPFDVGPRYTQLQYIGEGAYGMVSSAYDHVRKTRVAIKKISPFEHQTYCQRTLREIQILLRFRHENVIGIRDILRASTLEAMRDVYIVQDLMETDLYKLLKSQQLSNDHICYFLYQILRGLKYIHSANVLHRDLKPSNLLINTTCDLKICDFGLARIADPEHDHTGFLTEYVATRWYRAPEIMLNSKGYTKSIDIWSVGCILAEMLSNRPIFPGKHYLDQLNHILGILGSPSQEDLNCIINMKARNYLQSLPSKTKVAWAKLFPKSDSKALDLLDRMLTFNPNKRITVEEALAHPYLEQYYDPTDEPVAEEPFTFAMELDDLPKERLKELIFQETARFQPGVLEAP
# Glycogen synthase kinase-3 beta (Homo sapiens), sequence (P49841 whole entry, looked up): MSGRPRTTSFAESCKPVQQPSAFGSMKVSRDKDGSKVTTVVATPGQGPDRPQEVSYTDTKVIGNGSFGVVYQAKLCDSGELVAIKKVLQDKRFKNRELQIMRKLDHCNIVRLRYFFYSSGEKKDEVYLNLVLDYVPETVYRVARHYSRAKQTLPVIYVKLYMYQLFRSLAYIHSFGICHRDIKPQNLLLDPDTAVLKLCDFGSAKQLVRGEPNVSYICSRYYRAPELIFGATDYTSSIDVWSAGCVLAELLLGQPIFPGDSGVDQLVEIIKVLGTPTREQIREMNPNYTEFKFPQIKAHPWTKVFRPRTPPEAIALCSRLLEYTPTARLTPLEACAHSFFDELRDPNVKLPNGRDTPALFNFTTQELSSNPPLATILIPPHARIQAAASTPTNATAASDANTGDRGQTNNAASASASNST
# Mitogen-activated protein kinase 11 (Homo sapiens), sequence (Q15759 whole entry): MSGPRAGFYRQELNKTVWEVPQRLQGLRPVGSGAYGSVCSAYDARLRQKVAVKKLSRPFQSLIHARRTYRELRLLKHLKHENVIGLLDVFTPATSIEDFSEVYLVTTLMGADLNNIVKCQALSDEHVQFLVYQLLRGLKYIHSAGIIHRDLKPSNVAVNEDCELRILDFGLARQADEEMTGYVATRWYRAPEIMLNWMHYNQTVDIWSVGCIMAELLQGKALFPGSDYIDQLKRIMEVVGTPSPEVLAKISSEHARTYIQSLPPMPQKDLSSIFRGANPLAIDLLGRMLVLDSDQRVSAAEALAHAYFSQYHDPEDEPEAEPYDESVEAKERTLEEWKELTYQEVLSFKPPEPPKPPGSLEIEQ
# Homeodomain-interacting protein kinase 1 (Homo sapiens), sequence (Q86Z02 whole entry, looked up): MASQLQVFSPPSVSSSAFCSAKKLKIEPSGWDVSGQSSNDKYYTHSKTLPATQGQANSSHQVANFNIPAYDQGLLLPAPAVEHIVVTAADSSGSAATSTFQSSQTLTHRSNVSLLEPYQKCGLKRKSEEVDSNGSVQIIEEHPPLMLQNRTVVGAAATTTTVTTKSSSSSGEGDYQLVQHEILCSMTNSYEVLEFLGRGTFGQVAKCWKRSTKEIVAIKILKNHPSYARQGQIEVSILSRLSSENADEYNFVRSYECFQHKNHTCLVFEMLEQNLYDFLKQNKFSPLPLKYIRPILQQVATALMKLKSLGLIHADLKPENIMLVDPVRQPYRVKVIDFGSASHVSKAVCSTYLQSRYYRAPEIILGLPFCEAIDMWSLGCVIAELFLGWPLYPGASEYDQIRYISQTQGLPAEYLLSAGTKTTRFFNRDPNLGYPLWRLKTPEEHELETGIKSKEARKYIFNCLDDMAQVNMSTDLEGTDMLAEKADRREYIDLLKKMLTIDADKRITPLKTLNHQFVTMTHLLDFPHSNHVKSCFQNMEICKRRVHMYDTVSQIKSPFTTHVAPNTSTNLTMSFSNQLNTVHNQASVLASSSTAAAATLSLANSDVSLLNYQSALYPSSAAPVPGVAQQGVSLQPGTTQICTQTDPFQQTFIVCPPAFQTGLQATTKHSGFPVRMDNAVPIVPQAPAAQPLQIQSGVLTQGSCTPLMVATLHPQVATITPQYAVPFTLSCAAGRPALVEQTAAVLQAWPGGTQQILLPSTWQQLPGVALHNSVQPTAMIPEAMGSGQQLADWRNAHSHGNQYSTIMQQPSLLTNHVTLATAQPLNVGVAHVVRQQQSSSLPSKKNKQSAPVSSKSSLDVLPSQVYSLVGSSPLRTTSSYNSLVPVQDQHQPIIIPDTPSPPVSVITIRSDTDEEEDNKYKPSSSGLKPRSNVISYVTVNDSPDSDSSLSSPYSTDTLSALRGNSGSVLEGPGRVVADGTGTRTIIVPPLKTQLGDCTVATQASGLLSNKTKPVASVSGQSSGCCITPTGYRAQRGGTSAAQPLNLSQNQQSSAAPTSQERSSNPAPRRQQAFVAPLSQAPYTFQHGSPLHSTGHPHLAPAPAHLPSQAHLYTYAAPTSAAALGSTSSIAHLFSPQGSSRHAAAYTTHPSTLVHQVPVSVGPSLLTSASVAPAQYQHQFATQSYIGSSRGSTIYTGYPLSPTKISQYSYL
# SRSF protein kinase 3 (Homo sapiens), sequence (Q9UPE1 whole entry): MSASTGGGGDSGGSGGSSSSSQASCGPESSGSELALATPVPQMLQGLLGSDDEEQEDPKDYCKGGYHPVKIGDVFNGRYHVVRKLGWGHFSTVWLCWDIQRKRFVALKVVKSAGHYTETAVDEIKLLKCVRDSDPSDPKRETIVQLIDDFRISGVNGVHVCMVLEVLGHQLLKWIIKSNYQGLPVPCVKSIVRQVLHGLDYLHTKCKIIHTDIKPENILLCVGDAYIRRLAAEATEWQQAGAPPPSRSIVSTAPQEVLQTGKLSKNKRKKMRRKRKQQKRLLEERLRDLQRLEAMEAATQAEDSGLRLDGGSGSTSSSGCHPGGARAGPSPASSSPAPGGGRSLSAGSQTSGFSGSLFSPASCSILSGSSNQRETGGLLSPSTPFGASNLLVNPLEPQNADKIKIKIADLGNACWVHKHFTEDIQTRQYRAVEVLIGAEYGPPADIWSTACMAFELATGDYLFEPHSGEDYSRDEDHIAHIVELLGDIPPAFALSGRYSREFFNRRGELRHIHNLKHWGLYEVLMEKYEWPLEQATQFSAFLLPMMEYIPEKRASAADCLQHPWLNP
SMILES,inhibition [1] [%],inhibition [2] [%],inhibition [3] [%],inhibition [4] [%],inhibition [5] [%],inhibition [6] [%],inhibition [7] [%],inhibition [8] [%],inhibition [9] [%],inhibition [10] [%],inhibition [11] [%],inhibition [12] [%],inhibition [13] [%],inhibition [14] [%],inhibition [15] [%],inhibition [16] [%],inhibition [17] [%],inhibition [18] [%],inhibition [19] [%],inhibition [20] [%]
O=C(Nc1ccc(Oc2ccc3[nH]c(NC(=O)c4ccco4)nc3c2)cc1)Nc1cc(C(F)(F)F)ccc1F,1.83,-4.45,-2.14,13.6,66.3,0.08,2.67,0.81,0.8,1.59,2.24,2.34,39.6,4.66,39.4,4.14,31.7,1.18,1.53,-4.43
Cc1ccc(C(=O)NC2CC2)cc1-c1ccc2[nH]ncc2c1,1.14,-4.85,0.04,0.67,5.11,-0.5,-1.51,-3.82,-5.22,-2.68,-2.12,2.03,-0.89,3.93,52.8,4.23,28.2,-4.94,-5.34,-3.26
CN(c1ccc(NC(=O)Nc2ccc(OC(F)(F)F)cc2)cc1)c1ccnc(Nc2cccc(S(N)(=O)=O)c2)n1,13.6,1.06,34,62.4,83.6,1.46,3.15,4.33,3.93,2.67,3.33,-1.09,16.6,4.8,13.6,4.81,16.7,2.86,6.6,2.28
N#Cc1c(NC(=O)c2ccccc2F)sc2c1CCCC2,-0.09,-4.32,-0.26,-0.44,1.41,-2.15,2.33,-0.94,-1.13,-1.39,-1.26,-1.34,-0.38,-1.85,-1.18,0.63,2.26,-1.92,-2.71,-1.2
Cc1cc(Cl)cc2c1NC(=O)C2=NNc1ccc(S(N)(=O)=O)cc1,5.76,1.47,1.67,0.61,2.42,-0.14,2.41,4.09,2.74,2.98,4.37,0.26,-0.13,-2.89,3.98,3.77,7.2,-1.04,1.98,0.32
CCn1c(-c2nonc2N)nc2ccc(F)cc21,3.37,2.6,2.13,2.47,3.5,5.8,7.99,6.8,8.85,6.33,7.45,-2.41,-1.12,5.24,8.37,7.69,9.2,2.3,6.26,3.81
COc1cc(/C=N/Nc2ncnc3c2cnn3C(C)C)ccc1O,32.9,0.71,16.1,1.74,19.6,2.63,3.44,1.48,2.57,1.63,2.88,-2.39,-1.29,1.82,3.92,0.99,2.61,1.12,3.06,1.85
NS(=O)(=O)c1ccc(Nc2cc(-c3cccc(O)c3)n[nH]2)cc1,5.21,-1.93,2.36,0.59,3.33,5.37,6.35,5.89,4.96,4.41,3.73,0.13,-0.83,4.9,9.21,7.39,9.77,2.03,7.23,3.84
NC(=O)c1sc(-n2cnc3ccccc32)cc1OCc1ccccc1Br,11.8,-1.6,7.12,0.95,7.54,4.13,6,3.31,5.56,1.19,4.22,-0.27,-0.72,8.45,23.1,1.2,4.68,4.65,5.08,3.45
C[C@@H](Oc1cc(-n2cnc3ccc(OC[C@@H](O)CO)cc32)sc1C(N)=O)c1ccccc1Cl,4.23,-0.81,4.78,1.18,9.28,-0.38,-0.96,-3.13,-1.64,-0.87,-2.21,-1.72,0.27,2.66,3.54,-1.66,1.86,-3.13,-2.7,-0.19
Nc1nccc(-c2c(-c3ccc(F)cc3)ncn2CCCN2CCOCC2)n1,4.68,0.97,-1.48,0.18,-0.66,4.45,15.8,6.64,4.64,3.65,5.63,-3.36,-1.79,21.2,64.9,6.8,20.2,2.28,5.09,1.09
Nc1nccc(-c2c(-c3ccc(F)cc3)nn3cc(C(F)(F)F)ccc23)n1,-1.01,-6.6,-1.23,-0.17,0.63,2.4,4.47,-0.05,0.2,3.72,2.32,-1.48,-1.99,7.89,47.2,4.49,10.5,0.69,-1.62,1.12
CCS(=O)(=O)c1ccc(OC)c(Nc2nccc(N(C)c3ccc4c(C)n[nH]c4c3)n2)c1,1.7,-2.02,1.03,0.52,1.15,3.79,2.08,5.51,5.64,4.15,4.25,-3.37,-0.4,5.92,8.09,3.01,3.67,4.71,2.73,2.34
COc1cccc(-n2ncc3c(N/N=C/c4ccc(S(C)(=O)=O)cc4)ncnc32)c1,79,21.4,64.3,18.3,60.6,1.92,4.9,1.63,1.93,2.27,1.55,-0.64,1,-3.8,4.7,0.81,1.99,1.44,6.79,2.12
CC(C)c1ccc(Nc2nccc(-c3cnn4ncccc34)n2)cc1,75.4,57.9,87.8,11.2,50.6,5.25,27,3.14,9.29,0.92,3,-1.04,0.7,-1.86,28.2,2.54,5.44,1.62,5.42,-0.84
Cc1ccc(O)cc1Nc1ccnc2ccc(S(C)(=O)=O)cc12,3.47,-0.12,1.59,2.64,8.27,4.77,5.22,5.91,5.63,5.26,2.62,-1.95,-1.35,14,58.8,9,34.2,2.61,6.26,0.62
CC(C)c1ccc2c(c1)NC(=O)/C2=N/Nc1ccc(S(N)(=O)=O)cc1,16.8,-1.88,4.72,0.27,1.57,0.14,0.34,2.02,0.4,1.56,-0.93,-0.91,-3.87,0.75,-0.04,-1.84,3.37,-0.12,-0.88,0.48
NS(=O)(=O)c1cccc(-c2cc3ccncc3cc2OCc2ccccc2)c1,3.55,1.1,6.53,1.76,8.61,0.94,3.75,4.71,5.84,4.25,4.26,-0.37,-1.61,2.47,8.87,3.17,5.6,-1.11,5.95,0.96
CN(C)C(=O)O[C@H]1CN[C@H](C#Cc2cc3ncnc(Nc4ccc(OCc5cccc(F)c5)c(Cl)c4)c3s2)C1,4.1,-0.07,0.31,0.17,1.29,2.26,6.8,-0.55,2.89,1.44,3.14,0.23,-1.8,1.35,7,0.51,1.53,-0.2,2.51,0.18
Oc1cccc(-c2nc(-c3ccccc3)[nH]c2-c2ccncc2)c1,18.9,1.65,4.29,10.7,44.9,2.02,10.7,5.56,5.82,3.48,5.5,1.08,12.3,34.9,71.1,10.7,47.7,1.41,3.86,-0.21
COC(=O)c1ccc2c(c1)C(=Cc1cc(Br)c(O)c(Br)c1)C(=O)N2,44.2,10.2,60.8,4.27,35,4.88,11,3.12,6.19,4.78,5.46,3.56,-0.06,5.88,7.6,2.64,4.68,3.43,5.81,4.05
Cc1cc(O)cc(C)c1/C=C/c1cncc(C(=O)N(C)C)c1,9.44,0.32,4.88,4.28,7.94,-0.29,2.38,2.76,2.51,3.48,2.75,1.6,2.35,5.83,7.03,3.38,8.48,1.6,3.68,4.71
NS(=O)(=O)c1ccc(N/N=C2\C(=O)Nc3ccc(Cl)cc32)cc1,54.1,2.46,10.2,2.99,7.64,3.27,4.35,6.29,4.79,4.87,4.54,-0.26,0.76,0.03,4.11,3.71,5.91,1.25,3.33,0.26
Nc1nccc(C#Cc2cncnc2Nc2ccc(OCc3cccc(F)c3)c(Cl)c2)n1,10.5,-0.05,6.94,4.23,8.43,3.97,4.23,3.54,4.87,1.83,1.04,0.77,-0.42,2.98,7.42,0.46,4.43,1.14,4.65,0.02
Cc1ccc2c(c1)/C(=N/Nc1ccc(S(N)(=O)=O)cc1)C(=O)N2,23.7,-4.8,0,-2.11,-0.65,2.38,1.49,-0.67,2.7,2.34,1.36,-0.75,-2.57,1.29,5.27,3.1,6.52,-0.85,0.5,0.27
COc1ccc2ncnc(Nc3ccc(OCc4ccccc4)cc3)c2c1,0.7,0.26,3.41,0.67,1.18,3.85,2.97,2.37,2.37,4.06,4.61,-1.92,0.73,5.87,10.2,2.79,7.38,0.25,1.34,-0.24
